Reference: PubChem BioAssay (NCATS)
Inconclusive results are not listed. Activity calls are given as the source filed them. Unless noted, calls follow the shape of the dose curve; as a rule, active = well fitted curve in the direction sought with a large enough effect; inconclusive = small, poorly fitted or top-dose-only effect, or another doubt; inactive = no such curve, though single readings can be large; an effect the other way counts as inactive or inconclusive.

Legend:
[1] = target: Lysosomal acid glucosylceramidase (Homo sapiens) (UniProt P04062); experiment: Glucocerebrosidase-p2 (AID 348; in the data active = potency below about 10 µM; also: potency is read from the fitted curve at half-maximal effect); settings: purified GBA, blue fluorogenic substrate, 40 min
How it was run: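 Normal human glucocerebrosidase (0.2 nM) with blue fluorogenic substrate (80 uM final) in citrate/phosphate pH 5.9 with 10mM sodium taurocholate, 0.01% tween-20; 40 min RT, NaOH/glycine stop; fluorescence Ex 365/Em 440; AC50 from a titration from 0.6 nM upwards.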

[2] = AP1 Signaling Pathway (AID 357; active = well fitted curve in either direction with a large enough effect, not every such curve was filed as active; also: % is scaled to controls: 0 for no effect and ±100 for the full control effect); settings: ME-180 AP-1-bla reporter, EGF-induced, beta-lactamase ratio, 5 h; at 7.69 µM (top of the series) unless noted
How it was run: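 ME-180 cells with beta-lactamase reporter under AP-1 response element, stimulated with EC50 EGF; compounds tested in titration series, 5 h at 37 °C. CCF4 substrate added 2.5 h at room temperature; 460/530 nm emission ratio gave %activity and AC50.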

[3] = NFAT Signaling Pathway (AID 444; active = well fitted curve in either direction with a large enough effect, not every such curve was filed as active;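 also: carbachol stimulus at about its EC50 of 1 µM final; % is scaled to controls: 0 for no effect and ±100 for the full control effect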); settings: Jurkat NFAT-bla M1, carbachol, beta-lactamase ratio, 5 h; at 7.69 µM (top of the series) unless noted
How it was run: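 Jurkat cells carrying an NFAT-driven β-lactamase reporter and co-transfected muscarinic M1 receptor were treated with compound plus carbachol (1 uM final, an EC50 level) for 5 h at 37 °C. CCF4 loading followed for 1 h at RT; 460/530 nm ratio gave %activity.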

[4] = Stat Signaling Pathway (AID 446; active = well fitted curve in either direction with a large enough effect, not every such curve was filed as active;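 also: ME-180 cervical cancer cells given 40 pM IL-6 alongside compound; SIE-controlled beta-lactamase reporter measured as 460/530 nm FRET emission ratio; % is scaled to controls: 0 for no effect and ±100 for the full control effect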); settings: ME-180 SIE beta-lactamase reporter, IL-6 stimulated, 5 h; at 7.69 µM (top of the series) unless noted
How it was run: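 Emission at 460 and 530 nm (excitation 405 nm) reports SIE-controlled beta-lactamase in ME-180 cells. Cells received compound with 40 pM IL-6 for 5 hrs at 37 C; data scaled between 300 pM IL-6 and 125 nM JAK-inhibitor controls.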

[5] = target: Glucocorticoid receptor (Homo sapiens) (UniProt P04150); experiment: GR-GFP Redistribution (AID 450;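 active = compounds whose dose series gives a full or clear partial fitted curve of increased nuclear translocation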; also: potency is read from the fitted curve at half-maximal effect); settings: U2OS GR-GFP nuclear translocation, laser cytometry, 2 h
[6] = target: Glucocorticoid receptor (Homo sapiens) (UniProt P04150); experiment: GR-EFC Redistribution (AID 451; calls by dose curve; also: potency is read from the fitted curve at half-maximal effect); settings: CHO-K1 GR-EFC translocation, beta-gal luminescence, 2 h
How it was run: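 CHO-K1 cells stably expressing nuclear-localized β-gal enzyme acceptor and GR fused C-terminally to the enzyme donor fragment; ligand-driven nuclear translocation restores β-gal by complementation. Compounds titrated up to 46 uM final, 2 h at 37 °C; luminescence read.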

[7] = target: Mitogen-activated protein kinase 10 (Mus musculus) (UniProt Q61831); experiment: JNK3 AlphaScreen Assay (AID 530; active = well fitted curve in either direction with a large enough effect, not every such curve was filed as active;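 also: kinase came from lysate of stimulated human HepG2 cells; signal reports phosphorylation of biotinylated GST-cJun 1-79 at Ser73 with 10 µM ATP; % is scaled to controls: 0 for no effect and ±100 for the full control effect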); settings: JNK3 lysate, c-Jun phosphorylation; series mostly up to 57.1 µM
How it was run: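 Biotinylated GST-cJun(1-79) served as substrate for JNK3 in HepG2 lysates stimulated with IL-1beta and TNF-alpha. ATP was 10 uM final, pH 7.6. Ser73 phosphorylation was quantified by AlphaScreen (680 nm excitation).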

[8] = target: 3',5'-cyclic-AMP phosphodiesterase 4B (Homo sapiens) (UniProt Q07343); experiment: qHTS Assay for Inhibitors of PDE-IV (AID 607; active = well fitted activation curve with a large enough effect in the main read-out, with a control signal flat, not every such curve was filed as active; also: % of control where 0% means no effect); settings: HEK293 ACTOne CNG channel cells, membrane potential fluorescence; series mostly up to 22.9 µM
How it was run: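 The readout is membrane depolarisation from a cAMP-sensing CNG channel, detected with a potential dye at ex 535/em 590. Cells were HEK293-derived (endogenous PDE-IV) at 1000 cells/well, titrated up to 22.9 uM final.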

[9] = qHTS Assay for Identification of Small Molecule Agonists for Hypoxia Response Element Signaling Pathway (AID 914; active = well fitted activation curve with a large enough effect in the signal ratio, with a control signal flat, not every such curve was filed as active; the % refers to the signal ratio; also: potency is read from the fitted curve at half-maximal effect; as to activation: % of control where 0% means no effect); settings: ME-180 HRE-bla reporter, beta-lactamase ratio, CoCl2, 17 h; activation: hits give high values
How it was run: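 ME-180 cells carrying an HRE-driven beta-lactamase reporter were treated with compounds in a titration series plus an EC50 level of CoCl2 for 17 h at 37 degrees Celsius; CCF4 readout as the 460nm/530nm ratio gave AC50 values.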

[10] = target: Dual specificity protein kinase CLK4 (Homo sapiens) (UniProt Q9HAZ1); experiment: qHTS Assay for Inhibitors of CDC-like Kinase 4 (Kinase-Glo Assay) (AID 1770); settings: recombinant Clk4, Kinase-Glo ATP depletion luminescence; series mostly up to 66.7 µM; also: nearly all actives have a fitted effect of over 65% in size; also: potency is read from the fitted curve at half-maximal effect
How it was run: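 Luminescent ATP-depletion read-out (Kinase-Glo) after 4.5 h room-temperature reaction of Clk4 (25 nM final) with RS peptide (100 uM) and ATP (1 uM), pH 7.5 Tris buffer with MgCl2 and DTT.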

[11] = target: Dual specificity protein kinase CLK4 (Homo sapiens) (UniProt Q9HAZ1); experiment: qHTS Assay for Inhibitors of CDC-like Kinase 4 (ADP-Glo Assay) (AID 1771); settings: recombinant CLK4, ADP-Glo luminescence; series mostly up to 80 µM; also: nearly all actives have a fitted effect of over 70% in size; also: potency is read from the fitted curve at half-maximal effect
How it was run: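 25 nM Clk4, 100 uM RS peptide, 1 uM ATP (final); 2 mM MgCl2, 0.5 mM EGTA, 2.5 mM DTT, 0.01% Triton X-100; 1 hr RT. ADP-Glo readout: ATP depletion 45 min, conversion/luciferase 30 min, luminescence.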

[12] = target: Ubiquitin carboxyl-terminal hydrolase 1 (Homo sapiens) (UniProt O94782); experiment: Inhibitors of USP1/UAF1: Pilot qHTS (AID 504865); settings: purified USP1/UAF1, Ub-rhodamine cleavage fluorescence; series mostly up to 54.9 µM; also: nearly all actives have a fitted effect of over 35% in size; also: potency is read from the fitted curve at half-maximal effect
How it was run: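 Deubiquitinase activity followed as kinetic rhodamine fluorescence release from 150 nM Ub-Rho. 1 nM USP1/UAF1 with compound, after 15 min room-temperature preincubation, in HEPES pH 7.8 buffer containing TCEP, EDTA, BSA and Tween-20.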

[13] = Primary qHTS for small molecule stabilizers of the endoplasmic reticulum resident proteome: Secreted ER Calcium Modulated Protein (SERCaMP) assay (AID 1508630); settings: SH-SY5Y GLuc-SERCaMP (Gaussia luciferase released on ER calcium loss) secretion, thapsigargin, luminescence; series mostly up to 38.4 µM; also: % is scaled to controls: 0 for no effect and ±100 for the full control effect
How it was run: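 The SH-SY5Y reporter protocol was run at 3 concentrations up to 38.3 uM (primary) or 11 concentrations (follow-up): 16 h compound, 100 nM thapsigargin for 4 h, then extracellular luciferase luminescence.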

[14] = target: Cytochrome P450 1A2 (Homo sapiens) (UniProt P05177); experiment: p450-cyp1a2 (AID 410; calls by dose curve; also: potency is read from the fitted curve at half-maximal effect); settings: recombinant CYP1A2, luciferin-ME demethylation, luminescence; series mostly up to 57 µM
How it was run: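 20nM CYP1A2, 100uM Luciferin-ME (=Km), 100mM KPO4; cpd 10 min RT; +NADPH regen, 60 min RT; stop/detect 20 min; luminescence. Normalized to furafylline 57 uM = full inhibition.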

[15] = target: Cytochrome P450 2C9 (Homo sapiens) (UniProt P11712); experiment: qHTS Assay for Inhibitors and Substrates of Cytochrome P450 2C9 (AID 883); settings: recombinant CYP2C9, luciferin-H luminescence, 60 min; series mostly up to 57.1 µM; also: potency is read from the fitted curve at half-maximal effect; nearly all actives have a fitted effect of over 60% in size
How it was run: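 A luminogenic readout tracked human CYP2C9 (10nM) converting deoxyluciferin (100uM, at KM) in 25mM KPO4 during 60 min at 37C with regenerated NADPH. Values normalized to 57uM sulphaphenazole as complete inhibition.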

[16] = target: Cytochrome P450 3A4 (Homo sapiens) (UniProt P08684); experiment: qHTS Assay for Inhibitors and Substrates of Cytochrome P450 3A4 (AID 884); settings: recombinant CYP3A4, Luciferin-PPXE luminescence; series mostly up to 57.1 µM; also: potency is read from the fitted curve at half-maximal effect; nearly all actives have a fitted effect of over 50% in size
How it was run: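 Luminescent readout of luciferin produced by CYP3A4 (20 nM) dealkylation of Luciferin-PPXE, 25 uM (its KM). NADPH-driven reaction ran 60 min at RT after 10 min compound preincubation; data scaled to 57 uM ketoconazole as 100% inhibition.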

[17] = target: Cytochrome P450 3A4 (Homo sapiens) (UniProt P08684); experiment: qHTS Assay for Activators of Cytochrome P450 3A4 (AID 885); settings: recombinant CYP3A4, Luciferin-PPXE luminescence, 60 min; series mostly up to 57.1 µM; also: nearly all actives have a fitted effect of over 65% in size
How it was run: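 Activators are scored by enhanced luminescence from CYP3A4 conversion of luciferin-PPXE (25uM, equal to KM) to luciferin, after 60 min at RT with an NADPH-regenerating system.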

[18] = target: Cytochrome P450 2D6 (Homo sapiens) (UniProt P10635); experiment: qHTS Assay for Inhibitors and Substrates of Cytochrome P450 2D6 (AID 891); settings: recombinant CYP2D6, luciferin-ME EGE luminescence; series mostly up to 57.1 µM; also: potency is read from the fitted curve at half-maximal effect; nearly all actives have a fitted effect of over 60% in size
How it was run: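 Luminescent read-out of luciferin formed by 5 nM human CYP2D6 demethylating 30 uM Luciferin-ME EGE (Km level) over 60 min at room temperature after NADPH regeneration addition. Data normalized to full inhibition by 1.43 uM quinidine.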

[19] = target: Cytochrome P450 2C19 (Homo sapiens) (UniProt P33261); experiment: qHTS Assay for Inhibitors and Substrates of Cytochrome P450 2C19 (AID 899); settings: recombinant CYP2C19, luciferin-H EGE luminescence; series mostly up to 57.1 µM; also: potency is read from the fitted curve at half-maximal effect; nearly all actives have a fitted effect of over 60% in size
How it was run: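 NADPH-dependent conversion of Luciferin-H EGE (10uM, at KM) by 5nM enzyme in 50mM KPO4, 60 min at 37C following 10 min compound preincubation. Stopped with luciferin detection buffer; luminescence read after 20 min.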

[20] = target: Dual specificity protein kinase CLK4 (Homo sapiens) (UniProt Q9HAZ1); experiment: qHTS Assay for Inhibitors of CDC-like Kinase 4 (ADP-FP Assay) (AID 1795); settings: Transcreener ADP fluorescence polarization; series mostly up to 50 µM;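 also: recombinant human CLK4 phosphorylating RS repeat peptide at 1 µM ATP; % is scaled to controls: 0 for no effect and ±100 for the full control effect; nearly all actives have a fitted effect of over 60% in size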
How it was run: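 Kinase activity was measured as ADP production using Transcreener orange tracer (4 nM) and ADP antibody (1 ug/mL) fluorescence polarization, with ADP calculated from a calibration curve. The 1 h reaction contained 6.25 nM Clk4, 1 uM ATP and 100 uM RS peptide at pH 7.5 with Mg2+.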

Cytochrome P450 3A4 (Homo sapiens), sequence (P08684 whole entry, looked up): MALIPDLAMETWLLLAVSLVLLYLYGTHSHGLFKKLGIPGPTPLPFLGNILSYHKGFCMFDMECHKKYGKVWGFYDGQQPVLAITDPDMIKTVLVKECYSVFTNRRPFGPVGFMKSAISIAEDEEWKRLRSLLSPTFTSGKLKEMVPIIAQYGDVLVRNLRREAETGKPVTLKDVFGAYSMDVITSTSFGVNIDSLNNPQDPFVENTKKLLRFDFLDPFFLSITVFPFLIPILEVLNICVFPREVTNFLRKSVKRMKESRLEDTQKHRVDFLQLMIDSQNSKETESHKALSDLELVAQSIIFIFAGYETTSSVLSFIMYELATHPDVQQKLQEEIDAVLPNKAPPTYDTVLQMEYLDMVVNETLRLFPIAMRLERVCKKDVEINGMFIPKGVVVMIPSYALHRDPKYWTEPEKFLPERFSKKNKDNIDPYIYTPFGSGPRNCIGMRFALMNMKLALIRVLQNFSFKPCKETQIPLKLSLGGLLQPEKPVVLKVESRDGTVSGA
Cytochrome P450 1A2 (Homo sapiens), sequence (P05177 whole entry, looked up): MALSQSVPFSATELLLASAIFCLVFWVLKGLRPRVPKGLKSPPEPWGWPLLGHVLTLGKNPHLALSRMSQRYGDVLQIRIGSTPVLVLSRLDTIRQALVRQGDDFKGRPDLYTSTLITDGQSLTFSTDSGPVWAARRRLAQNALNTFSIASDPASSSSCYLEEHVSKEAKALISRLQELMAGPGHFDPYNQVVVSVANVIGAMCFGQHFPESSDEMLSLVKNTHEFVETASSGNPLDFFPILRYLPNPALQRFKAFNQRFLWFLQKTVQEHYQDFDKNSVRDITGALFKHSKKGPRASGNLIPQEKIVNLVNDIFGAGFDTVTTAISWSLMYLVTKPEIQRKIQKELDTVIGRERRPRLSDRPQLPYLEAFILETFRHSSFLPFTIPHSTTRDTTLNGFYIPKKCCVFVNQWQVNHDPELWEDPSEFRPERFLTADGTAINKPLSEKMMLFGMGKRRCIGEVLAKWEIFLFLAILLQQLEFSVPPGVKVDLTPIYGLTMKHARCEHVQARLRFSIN
3',5'-cyclic-AMP phosphodiesterase 4B (Homo sapiens), sequence (Q07343 whole entry, looked up): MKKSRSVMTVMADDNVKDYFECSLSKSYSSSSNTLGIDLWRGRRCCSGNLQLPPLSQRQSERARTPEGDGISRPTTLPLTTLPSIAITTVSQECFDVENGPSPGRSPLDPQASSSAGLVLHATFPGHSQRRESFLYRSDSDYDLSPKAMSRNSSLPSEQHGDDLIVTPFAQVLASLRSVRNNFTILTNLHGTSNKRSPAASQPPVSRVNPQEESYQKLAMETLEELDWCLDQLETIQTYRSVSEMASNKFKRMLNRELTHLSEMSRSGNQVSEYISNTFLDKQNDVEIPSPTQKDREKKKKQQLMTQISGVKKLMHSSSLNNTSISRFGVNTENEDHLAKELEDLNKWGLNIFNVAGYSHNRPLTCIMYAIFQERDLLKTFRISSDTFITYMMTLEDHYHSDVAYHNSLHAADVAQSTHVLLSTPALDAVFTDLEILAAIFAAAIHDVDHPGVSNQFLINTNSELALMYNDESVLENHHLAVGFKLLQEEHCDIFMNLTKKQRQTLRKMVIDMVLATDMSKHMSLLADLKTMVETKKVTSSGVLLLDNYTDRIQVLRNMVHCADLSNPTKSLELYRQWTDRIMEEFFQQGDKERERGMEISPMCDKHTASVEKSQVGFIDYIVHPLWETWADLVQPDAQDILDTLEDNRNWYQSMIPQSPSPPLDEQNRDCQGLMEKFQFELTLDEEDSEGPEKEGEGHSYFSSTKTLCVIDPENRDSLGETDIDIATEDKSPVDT
Lysosomal acid glucosylceramidase (Homo sapiens), sequence (P04062 whole entry, looked up): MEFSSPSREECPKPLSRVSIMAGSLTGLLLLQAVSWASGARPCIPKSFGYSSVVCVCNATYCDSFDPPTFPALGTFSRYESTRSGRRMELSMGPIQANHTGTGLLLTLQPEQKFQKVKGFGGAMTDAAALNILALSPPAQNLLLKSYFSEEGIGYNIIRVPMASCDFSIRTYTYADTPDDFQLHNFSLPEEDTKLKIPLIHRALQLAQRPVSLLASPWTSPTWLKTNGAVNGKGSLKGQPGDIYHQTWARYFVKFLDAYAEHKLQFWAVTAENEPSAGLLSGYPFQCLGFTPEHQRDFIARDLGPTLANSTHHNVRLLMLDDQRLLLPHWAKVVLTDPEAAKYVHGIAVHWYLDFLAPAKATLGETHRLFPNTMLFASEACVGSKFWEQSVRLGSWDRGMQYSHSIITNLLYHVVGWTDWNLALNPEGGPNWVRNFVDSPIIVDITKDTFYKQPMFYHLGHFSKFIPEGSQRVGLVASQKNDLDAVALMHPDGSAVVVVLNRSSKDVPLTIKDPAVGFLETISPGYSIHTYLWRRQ
Ubiquitin carboxyl-terminal hydrolase 1 (Homo sapiens), sequence (O94782 whole entry, looked up): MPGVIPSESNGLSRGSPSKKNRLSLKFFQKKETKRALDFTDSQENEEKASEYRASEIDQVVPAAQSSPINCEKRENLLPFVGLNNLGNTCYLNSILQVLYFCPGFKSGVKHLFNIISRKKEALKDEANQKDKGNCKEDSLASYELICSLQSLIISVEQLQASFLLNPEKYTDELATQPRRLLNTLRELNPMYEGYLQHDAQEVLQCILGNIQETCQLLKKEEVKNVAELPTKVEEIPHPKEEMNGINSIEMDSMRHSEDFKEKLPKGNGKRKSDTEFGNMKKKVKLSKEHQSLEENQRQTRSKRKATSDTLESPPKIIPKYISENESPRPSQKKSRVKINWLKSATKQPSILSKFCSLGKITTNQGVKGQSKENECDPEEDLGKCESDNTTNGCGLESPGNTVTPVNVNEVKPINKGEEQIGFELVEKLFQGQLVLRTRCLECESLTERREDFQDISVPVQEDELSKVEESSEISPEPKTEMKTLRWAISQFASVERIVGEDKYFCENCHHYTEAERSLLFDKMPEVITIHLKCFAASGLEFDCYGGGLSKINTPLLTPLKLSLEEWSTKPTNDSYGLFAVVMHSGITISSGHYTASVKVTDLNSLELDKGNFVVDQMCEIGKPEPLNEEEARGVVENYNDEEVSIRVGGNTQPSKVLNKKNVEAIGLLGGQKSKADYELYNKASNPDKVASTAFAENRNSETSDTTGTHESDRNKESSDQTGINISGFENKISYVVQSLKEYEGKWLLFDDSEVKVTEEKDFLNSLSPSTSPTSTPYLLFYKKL
Glucocorticoid receptor (Homo sapiens), sequence (P04150 whole entry, looked up, the tested form may be a part): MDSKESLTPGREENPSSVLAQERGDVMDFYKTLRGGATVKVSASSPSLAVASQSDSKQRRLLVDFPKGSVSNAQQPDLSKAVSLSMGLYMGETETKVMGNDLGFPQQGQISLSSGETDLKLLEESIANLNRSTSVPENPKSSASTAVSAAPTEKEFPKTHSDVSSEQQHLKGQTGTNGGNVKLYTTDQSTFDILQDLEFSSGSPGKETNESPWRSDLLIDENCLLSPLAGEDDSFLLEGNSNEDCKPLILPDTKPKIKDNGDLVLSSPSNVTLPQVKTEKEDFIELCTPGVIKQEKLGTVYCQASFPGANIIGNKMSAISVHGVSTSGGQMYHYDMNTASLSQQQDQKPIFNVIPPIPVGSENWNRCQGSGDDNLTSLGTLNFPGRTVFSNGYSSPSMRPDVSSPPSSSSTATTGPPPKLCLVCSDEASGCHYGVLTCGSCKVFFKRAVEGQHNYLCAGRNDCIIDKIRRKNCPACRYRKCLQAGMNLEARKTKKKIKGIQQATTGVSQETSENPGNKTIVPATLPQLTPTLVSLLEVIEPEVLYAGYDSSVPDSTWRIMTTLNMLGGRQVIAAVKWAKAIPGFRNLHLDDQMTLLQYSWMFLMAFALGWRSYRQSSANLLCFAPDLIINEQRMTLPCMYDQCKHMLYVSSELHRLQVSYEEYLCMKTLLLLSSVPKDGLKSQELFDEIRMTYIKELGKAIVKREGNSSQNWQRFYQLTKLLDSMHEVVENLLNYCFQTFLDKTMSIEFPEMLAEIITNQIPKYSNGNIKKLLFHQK
Cytochrome P450 2C19 (Homo sapiens), sequence (P33261 whole entry, looked up): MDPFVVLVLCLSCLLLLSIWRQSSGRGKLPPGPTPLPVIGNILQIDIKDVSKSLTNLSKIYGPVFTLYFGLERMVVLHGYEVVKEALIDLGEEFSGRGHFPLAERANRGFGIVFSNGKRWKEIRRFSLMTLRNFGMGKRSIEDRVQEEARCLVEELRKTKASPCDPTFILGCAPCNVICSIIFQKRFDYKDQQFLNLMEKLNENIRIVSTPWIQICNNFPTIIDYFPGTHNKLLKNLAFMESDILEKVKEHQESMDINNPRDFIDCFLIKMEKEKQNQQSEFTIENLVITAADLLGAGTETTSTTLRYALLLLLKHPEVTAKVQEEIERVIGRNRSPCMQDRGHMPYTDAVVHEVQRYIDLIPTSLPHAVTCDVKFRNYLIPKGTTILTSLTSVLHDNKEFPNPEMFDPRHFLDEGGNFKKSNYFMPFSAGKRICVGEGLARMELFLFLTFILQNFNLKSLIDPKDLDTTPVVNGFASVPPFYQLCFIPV
Dual specificity protein kinase CLK4 (Homo sapiens), sequence (Q9HAZ1 whole entry, looked up): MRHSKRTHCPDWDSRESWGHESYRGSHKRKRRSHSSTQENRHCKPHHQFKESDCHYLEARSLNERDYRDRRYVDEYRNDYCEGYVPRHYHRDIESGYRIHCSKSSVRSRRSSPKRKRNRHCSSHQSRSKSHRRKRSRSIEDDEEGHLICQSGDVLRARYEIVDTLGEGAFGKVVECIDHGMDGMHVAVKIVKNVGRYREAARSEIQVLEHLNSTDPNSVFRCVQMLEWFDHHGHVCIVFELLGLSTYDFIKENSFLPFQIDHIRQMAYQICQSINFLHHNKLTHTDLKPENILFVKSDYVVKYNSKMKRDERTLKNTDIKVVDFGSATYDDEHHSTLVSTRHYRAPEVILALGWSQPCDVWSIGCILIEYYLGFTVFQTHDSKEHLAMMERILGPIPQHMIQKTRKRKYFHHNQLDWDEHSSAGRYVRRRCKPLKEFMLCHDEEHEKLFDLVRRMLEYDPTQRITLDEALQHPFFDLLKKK

FC(F)(F)c1ccccc1-c1nc(-n2ccnc2)c2ccccc2n1
inactive: Potency [1] > 11.4 µM | activity change, negative = inhibition [2] 9.46% | activity change, negative = inhibition [3] 3.74% | activity, negative = inhibition [4] -3.35% | Potency [5] > 46 µM | Potency [6] > 46 µM | Potency [7] | Potency [8] | activation [9] 2.67% | Potency [12] | outcome [13]
active: Potency [10] 15.8 µM | Potency [11] 17.8 µM

Cc1ccccc1-c1ccc2ncnc(NCc3cccnc3)c2c1
inactive: activity change, negative = inhibition [2] -2.6% | activity change, negative = inhibition [3] 2.06% | activity, negative = inhibition [4] -11% | Potency [5] > 46 µM | Potency [6] > 46 µM | Potency [7] | Potency [8] | Potency [17] | Potency [12] | outcome [13]
active: Potency [14] 0.251 µM | Potency [15] 0.794 µM | Potency [16] 1.58 µM | Potency [18] 2 µM | Potency [19] 1.58 µM | Potency [10] 14.1 µM | Potency [11] 11.2 µM

COc1cccc(Cn2c(=O)c(-c3ccc(Cl)cc3)nc3cnc(N4CCOCC4)nc32)c1
inactive: Potency [1] > 11.4 µM | Potency [6] > 46 µM | Potency [7] | Potency [8] | Potency [10] | Potency [11] | Potency [12] | outcome [13]
active: Potency [9] 1.58 µM

N#Cc1cccc(-c2cncnc2NCc2cccnc2)c1
active: Potency [14] 5.01 µM | Potency [16] 1.26 µM | Potency [19] 3.98 µM
inactive: Potency [1] > 11.4 µM | activity change, negative = inhibition [2] 13% | activity change, negative = inhibition [3] -3.61% | activity, negative = inhibition [4] 6.63% | Potency [5] > 46 µM | Potency [6] > 46 µM | Potency [7] | Potency [8] | Potency [17] | Potency [10] | Potency [20] | Potency [12] | outcome [13]

Cc1cnc(CNc2ncncc2-c2ccccc2C)cn1
inactive: Potency [1] > 11.4 µM | activity change, negative = inhibition [2] 3.21% | activity change, negative = inhibition [3] -3.77% | activity, negative = inhibition [4] -10.5% | Potency [5] > 46 µM | Potency [6] > 46 µM | Potency [7] | Potency [8] | Potency [17] | Potency [10] | Potency [20] | Potency [12] | outcome [13]
active: Potency [14] 25.1 µM | Potency [19] 7.94 µM

O=c1c(-c2ccccc2)nc2cnc(N3CCOCC3)nc2n1Cc1ccc(F)cc1
inactive: Potency [1] > 11.4 µM | Potency [5] > 9.22 µM | Potency [6] > 46 µM | Potency [7] | Potency [10] | Potency [11] | Potency [12] | outcome [13]
active: Potency [14] 20 µM

FC(F)(F)c1ccccc1-c1cc(NCc2cccnc2)ncn1
active: Potency [14] 3.98 µM
inactive: Potency [1] > 11.4 µM | activity change, negative = inhibition [2] -2.3% | activity change, negative = inhibition [3] 4.08% | activity, negative = inhibition [4] -3% | Potency [5] > 46 µM | Potency [6] > 46 µM | Potency [7] | Potency [8] | Potency [17] | Potency [10] | Potency [20] | Potency [12] | outcome [13]

COc1cccc(-c2nccc(NCc3ccccc3)n2)c1
inactive: Potency [1] > 11.4 µM | activity change, negative = inhibition [3] 15.6% | activity, negative = inhibition [4] -13.5% | Potency [5] > 46 µM | Potency [6] > 46 µM | Potency [7] | Potency [17] | outcome [13]
active: Potency [14] 0.501 µM | Potency [19] 7.94 µM | Potency [10] 15.8 µM | Potency [11] 15.8 µM | Potency [12] 25.1 µM

COc1ccc2[nH]cc(CCNc3ccnc(-c4cccnc4)n3)c2c1
inactive: Potency [1] > 11.4 µM | activity change, negative = inhibition [3] 11.3% | activity, negative = inhibition [4] -3.13% | Potency [5] > 46 µM | Potency [7] | Potency [8] | Potency [17] | Potency [12] | outcome [13]
active: Potency [14] 0.251 µM | Potency [16] 1.26 µM | Potency [18] 1.26 µM | Potency [10] 12.6 µM | Potency [11] 14.1 µM

Cc1cccc(CNc2ccnc(-c3ccccc3Cl)n2)c1
inactive: activity change, negative = inhibition [2] -2.43% | activity change, negative = inhibition [3] -3.52% | activity, negative = inhibition [4] -10.7% | Potency [5] > 46 µM | Potency [6] > 46 µM | Potency [7] | Potency [17] | Potency [10] | Potency [11] | outcome [13]
active: Potency [14] 1.58 µM | Potency [16] 3.98 µM | Potency [19] 1.26 µM | Potency [12] 28.2 µM
